Compounds with a hit are over-represented: about 10% of the library has one in this group of screens.
G9a inh: blocks human histone lysine methyltransferase G9a; Potency, µM (doses to about 102 µM), for inactives: top-dose activity, negative = inhibition, hits mostly inhibitors; G9a H3K9 monomethylation, AlphaScreen, 2 h; actives 8.8% (n = 350,000); Q96KQ7; also: % is scaled to controls: 0 for no effect and ±100 for the full control effect; nearly all actives have a fitted effect of over 75% in size
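AlphaScreen detection with an anti-monomethyl H3K9 antibody quantified product after a 2 h room-temperature reaction containing 500 nM biotinylated H3K9 peptide, 20 µM SAM and 20 nM enzyme, which had been preincubated 15 min with compound.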
HP1b chromo inh: blocks HP1-beta chromodomain binding to methylated histone tails. AID 540317. P83916. actives 0.56% (n = 390,000). Potency, µM (highest dose often 114 µM), for the others: top-dose activity change, negative = inhibition, actives largely listed as inhibitors. AlphaScreen HP1-beta / biotin-H3K9me3 peptide binding; also: nearly all actives have a fitted effect of over 70% in size
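HP1-beta protein (50 nM final) preincubated 30 min at room temperature with biotinylated H3(1-18)K9me3 peptide (50 nM) in PBS pH 7.4, 0.01% Tween-20, then compound added for 30 min. AlphaScreen streptavidin donor/nickel chelate acceptor beads (10 ug/mL final), 30 min dark, luminescence read.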
BAZ2B block: inhibitors of human BAZ2B bromodomain. AlphaScreen BAZ2B-H3K14Ac peptide displacement. Potency, µM (highest dose often 114 µM), inactives show at the top dose activity change, negative = inhibition, most hits filed as inhibitors. actives 4.4% (n = 360,000). Q9UIF8; also: % is scaled to controls: 0 for no effect and ±100 for the full control effect; nearly all actives have a fitted effect of over 60% in size
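Protein-peptide AlphaScreen: BAZ2B 50 nM, b-H3K14Ac 50 nM, 1x PBS pH 7.4 + 0.01% Tween-20. Preincubation 30 min RT; cpd 30 min RT (top 110 uM); beads 20 min RT, light-protected.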
GLS inh: inhibitors of human glutaminase (GLS); actives 0.21% (n = 410,000); AID 624170; Potency, µM (series often up to 45.5 µM), without a hit: at the top dose activity change, negative = inhibition, hits mostly inhibitors; GLS enzymatic activity, qHTS titration; also: % is scaled to controls: 0 for no effect and ±100 for the full control effect
Target sequence (O94925 whole entry, looked up): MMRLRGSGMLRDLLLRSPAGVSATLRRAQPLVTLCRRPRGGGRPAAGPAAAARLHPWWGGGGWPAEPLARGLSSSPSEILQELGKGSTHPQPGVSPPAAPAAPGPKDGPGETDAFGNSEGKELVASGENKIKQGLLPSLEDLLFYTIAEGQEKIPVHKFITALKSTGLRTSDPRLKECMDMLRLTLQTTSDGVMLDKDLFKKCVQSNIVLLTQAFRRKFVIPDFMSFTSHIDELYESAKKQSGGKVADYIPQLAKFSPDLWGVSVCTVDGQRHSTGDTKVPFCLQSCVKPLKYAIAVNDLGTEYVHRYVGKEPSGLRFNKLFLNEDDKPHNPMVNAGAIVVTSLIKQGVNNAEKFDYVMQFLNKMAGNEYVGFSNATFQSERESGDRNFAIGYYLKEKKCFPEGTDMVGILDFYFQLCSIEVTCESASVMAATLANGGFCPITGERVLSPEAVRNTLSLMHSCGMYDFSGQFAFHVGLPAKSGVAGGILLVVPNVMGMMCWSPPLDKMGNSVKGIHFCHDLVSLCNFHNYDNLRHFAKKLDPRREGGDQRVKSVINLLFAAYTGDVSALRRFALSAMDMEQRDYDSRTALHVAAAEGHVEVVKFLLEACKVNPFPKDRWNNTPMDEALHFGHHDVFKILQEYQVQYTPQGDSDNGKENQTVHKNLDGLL
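Coupled fluorescence readout: glutamate oxidase/HRP/Amplex Red detect glutamate formed by hKGA from L-glutamine (1 mM solution added). Buffer 45 mM KH2PO4 pH 8.2, 0.02% Tween-20; reads at t0 and 30 min RT.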
JMJD2A Tudor inh: JMJD2A Tudor domain (human) inhibition | AlphaScreen JMJD2A-Tudor / H3K4me3 peptide binding | AID 504339 | actives 4.4% (n = 390,000) | O75164 | Potency, µM (top dose mostly 114 µM), for the others: top-dose activity change, negative = inhibition, hits mostly inhibitors; also: % is scaled to controls: 0 for no effect and ±100 for the full control effect; nearly all actives have a fitted effect of over 50% in size
L3MBTL1 block: inhibitors of human L3MBTL1 | Q9Y468 | AlphaScreen L3MBTL1–H3K9me1 peptide binding | Potency, µM (top dose mostly 57.1 µM), for the others: at the top dose activity, negative = inhibition, usual class: inhibitors | actives 0.66% (n = 230,000) | AID 485360; also: % is scaled to controls: 0 for no effect and ±100 for the full control effect; nearly all actives have a fitted effect of over 60% in size
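Displacement of a biotinylated histone H3(1-15) peptide monomethylated at Lys9 (75 nM) from L3MBTL1 (50 nM) was measured by AlphaScreen after a 30 min room-temperature compound incubation; cefsulodin titration served as intraplate control.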
* hit, by the source's call; ? = inconclusive; · = not tested or not shown; ! = not active in a repeat; [ ] = remark or other dose. Calls follow the shape of the dose curve; as a rule, active = well fitted curve in the direction sought with a large enough effect; inconclusive = small, poorly fitted or top-dose-only effect, or another doubt; inactive = no such curve, though single readings can be large; an effect the other way counts as inactive or inconclusive. Potency is read from the fitted curve at half-maximal effect.

SMILES	G9a inh	HP1b chromo inh	BAZ2B block	GLS inh	JMJD2A Tudor inh	L3MBTL1 block
CCC(C)C(=O)OC1C[C@@]2(C)C(c3ccoc3)OC(=O)CC23OC2(C)OC34C(OC(=O)C(C)C)[C@]3(O)C(OC(=O)C5(C)OC5C)[C@]5(C)CC3(O)[C@](C)(C5CC(=O)OC)C14O2 (stereo partly drawn)	-44.8%[2.33 µM]	·	·	·	·	·
O=C(Cc1coc2cc3c(cc12)CCC3)OCC(=O)N1CCCC1=O	41.0%	57.3%	?	-15.2%	12.1%	·
Cc1cc(N2CCOCC2)ccc1/C=C1\C(=O)NC(=O)N(c2ccccc2)C1=O	-33.8%[12.7 µM]	49.2%	?	-6.4%	-1.4%	0.1%
CCCc1[nH]nc2c1C1(C(=O)N(Cc3ccccc3)c3ccccc31)C(C(=O)OC)=C(N)O2 (stereo not drawn)	50.1µM*	12.6%	-32.6%	5.0%	-24.6%	·
N#Cc1c(/N=C/c2c(O)n(Cc3ccco3)c(=O)[nH]c2=O)sc2c1CCCC2	-16.3%[0.0925 µM]	-23.3%	?	-0.9%	79.4µM*	14.1µM*
CCCCC/C=C\C/C=C\C/C=C\C/C=C\CCCC(=O)NCC(=O)O	11.9µM*!	·	·	-2.2%[4 µM]	·	·
Cn1c(O)c(/C=N/NC(=O)c2ccncc2)c(=O)n(C)c1=S	27.8%[12.7 µM]	39.7%	?	3.9%	?	·
Cc1ccccc1-n1nc(C)c2c1NC(=O)CSC2c1ccc(Cl)cc1 (stereo not drawn)	12.6µM*	-10.1%	?	14.9%	-30.5%	·
Cc1cccc(N2C(=O)NC(=O)C3(Cc4cc(C)ccc4N(C)C3)C2=O)c1 (stereo not drawn)	10µM*	62.5%	-21.3%	-0.4%	-3.8%[11.4 µM]	1.8%
CC(=O)c1ccc2c(c1)C1C(Cl)C(Sc3ccccc3[N+](=O)[O-])CC1C(c1ccccc1)N2 (stereo not drawn)	10µM*	-23.4%	44.7µM*	-7.8%	44.7µM*	-12.7%
Cc1ccccc1Nc1c(-c2ccc(Br)cc2O)nc2sccn12	?	1.7%	22.4µM*	5.3%	?	·
CCOC(=O)c1ccc(NC(=O)c2c(O)[nH]c(=O)[nH]c2=O)cc1	?	20.1%	?	-8.2%	-11.0%	7.08µM*
CN1CCCCC1c1ccc(-c2cccnc2)nc1 (stereo not drawn)	-117.5%[59 µM]	31.8%	?	3.5%	-17.7%	7.5%
Cc1ccccc1-n1c(C)cc(/C=C2/C(=O)NC(=O)N(Cc3ccco3)C2=O)c1C	?	-11.0%	?	7.1%	28.2µM*	-10.0%
COc1ccc2c(c1)CC1(CN2C)C(=O)NC(=O)N(c2ccc(C)cc2)C1=O (stereo not drawn)	?	49.0%	?	16.5%	-7.9%	·
Cc1c(C=C2C(=O)N(C)C(=S)N(C)C2=O)c2ccccc2n1CC(=O)NCC1CCCO1 (stereo not drawn)	14.1µM*	-5.0%	?	1.1%	-27.4%	·
CCOC(=O)N1CCC(NC(=O)CCc2nc(C3=CCN(C)CC3)no2)CC1	?	13.2%	79.4µM*	-15.1%	-6.2%	-5.3%
CCCCC/C=C\C/C=C\C/C=C\C/C=C\CCCC(=O)NCCc1ccc(O)c(O)c1	11.2µM*	·	·	·	·	·
CCOC(=O)NC(C)(C)Cc1ccc(Cl)cc1	·	·	·	-19.9%	·	·
O=c1c2ccccc2nc(/C=C\c2ccccc2[N+](=O)[O-])n1-c1ccccc1O	?	?	?	1.3%	?	?
CN(C)[C@@H]1C(=O)C(C(N)=O)=C(O)[C@]2(O)C(=O)C3=C(O)c4c(O)ccc(Cl)c4[C@](C)(O)[C@H]3C[C@@H]12	?	·	·	-0.8%[20 µM]	·	·
Cc1ccc(C2C(S(C)(=O)=O)=C(O)C(=O)N2c2ccccc2)cc1 (stereo not drawn) (tested in a mixture with another compound)	70.8µM*	4.5%	?	11.6%	?	4.6%
O=C1NC(=O)N(c2ccccc2F)C(=O)/C1=C/c1ccc(Oc2ccc([N+](=O)[O-])cn2)cc1	20µM*	-3.3%	56.2µM*	?	?	·
O=C(O)CC1OCC=C2CN3CCC45C6=CC(=O)C(=O)C([N+](=O)[O-])=C6NC4C1C2CC35 (stereo not drawn)	·	54.6%	?	-13.9%	2.51µM*!	25.1µM*
CCON=O	8.0%[12.7 µM]	·	·	5.1%	·	·
SMILES	G9a inh	HP1b chromo inh	BAZ2B block	GLS inh	JMJD2A Tudor inh	L3MBTL1 block
COc1ccc2c(c1)NP(=S)(c1ccccc1)N2C (stereo not drawn)	·	35.5µM*	·	8.4%	50.1µM*	·
O=C(Cc1ccccc1)c1ccccn1	·	-19.9%	·	-0.1%	3.55µM*	·
Cc1ccc(-n2c(C)cc(/C=C3/C(=O)NC(=O)N(C)C3=O)c2C)cc1	?	57.8%	-4.5%	-0.8%	-22.8%	-4.4%
CCN(CC)c1ccc(N=Cc2c(O)n(Cc3ccco3)c(=O)[nH]c2=O)cc1	·	24.1%	-6.9%	0.4%	-5.3%	1.0%
Cc1ccccc1N1C(=O)NC(=O)/C(=C\c2cnn(-c3ccccc3)c2)C1=O	?	33.8%	5.7%	?	-28.8%	-16.9%
O=C1NC(=O)C(=Cc2ccc(N3CCOCC3)cc2)C(=O)N1	44.7µM*	50.4%	-3.2%	-7.7%	0.0%	4.4%
CCOc1ccc(NC(=O)c2c(O)[nH]c(=O)[nH]c2=O)cc1	·	21.1%	·	0.3%	?	·
CC(N)(COP(=O)(O)Oc1ccccc1)C(=O)O (stereo not drawn)	26.5%[59 µM]	·	·	·	·	·
Nc1ccc(N)cc1	12.6µM*	·	·	-24.8%	·	·
COc1ccc(N2C(=O)/C(=C/c3cc(C)n(-c4ccc(C)cn4)c3C)C(=O)NC2=S)c(OC)c1	31.6µM*	-12.2%	?	?	39.8µM*	?
COc1ccc(CCNc2oc(-c3ccc(OC)c(OC)c3)nc2P(=O)(OC)OC)cc1OC	11.3%[59 µM]	23.3%	0.0%	?	-8.0%	-7.9%
CCOP(=O)(OCC)C1(O)C(=O)Nc2ccc(Br)cc21 (stereo not drawn)	17.8µM*	20.7%	-5.1%	-10.3%	-11.2%	1.9%
COc1ccc(NC(=O)CCCn2c(=O)oc3ccccc32)cc1Cl	-8.8%[59 µM]	46.8%	-21.3%	-7.8%	-5.0%	7.0%
CN(C(=O)Cc1ccc(Cl)c(Cl)c1)C(CN1CCCC1)c1cccc(N=C=S)c1 (stereo not drawn)	17.8µM*	·	·	·	·	·
C=CCN1CCc2cccc3c2C1Cc1ccc(O)c(O)c1-3 (stereo not drawn)	0.355µM*	·	·	·	·	·
CCC1OC(=O)CC(O)C(C)[C@@H](O[C@@H]2OC(C)[C@H](O[C@@H]3C[C@@](C)(O)C(O)C(C)O3)C(N(C)C)C2O)[C@H](CC=O)CC(C)C(=O)/C=C/C(C)=C/[C@@H]1COC1OC(C)C(O)C(OC)[C@@H]1OC (stereo partly drawn)	-38.0%[2.33 µM]	·	·	-0.9%	·	·

Screening data deposited in PubChem by National Center for Advancing Translational Sciences (NCATS).
